Laboratory results taken from the supplement of paper PMC10849652.
About 7,900 targets were measured; listed, in parts, are those with a hit and a random draw of the rest. About 0.6% of all pairs of compound and target were hits.

What follows are targets tested with C1=CC=C(C=C1)C2=NC(=C(N2)C3=CC=NC=C3)C4=CC(=C(C=C4)Cl)O (assay: log2 fold change, soluble protein after heating vs DMSO (PISA); higher = thermal stabilisation; K562 cells, 10 uM, 30 min; active = over 0.2 and 3.5 SD of the protein, either way, in both replicates (recomputed)).
Method in brief: (§1)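 Soluble protein was quantified by TMTpro 16plex LC-MS/MS after channel sums were equalised. It was obtained as the supernatant after 21,000xg for 90 min from pooled aliquots of K562 cells (2×10^6 cells/mL, 10 μM compound, 30 min) heated for 3 min across 48°C-58°C and extracted in PBS with 0.5% NP-40 at 4°C. Thermal stability values are relative to control samples and come from duplicates. They are given as log2 fold changes.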

Sequence of UniProt Q99848 (Q99848 whole entry, looked up): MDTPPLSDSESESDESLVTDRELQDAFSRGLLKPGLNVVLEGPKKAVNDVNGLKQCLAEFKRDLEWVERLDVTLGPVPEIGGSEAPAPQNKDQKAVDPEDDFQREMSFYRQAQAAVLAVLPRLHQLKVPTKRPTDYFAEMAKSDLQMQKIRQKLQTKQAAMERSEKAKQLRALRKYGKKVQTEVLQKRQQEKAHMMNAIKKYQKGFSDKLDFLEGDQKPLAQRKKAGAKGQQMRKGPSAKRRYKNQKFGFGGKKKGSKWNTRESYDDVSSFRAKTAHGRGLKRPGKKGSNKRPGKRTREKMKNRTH
Sequence of UniProt P35222 (P35222 whole entry, looked up): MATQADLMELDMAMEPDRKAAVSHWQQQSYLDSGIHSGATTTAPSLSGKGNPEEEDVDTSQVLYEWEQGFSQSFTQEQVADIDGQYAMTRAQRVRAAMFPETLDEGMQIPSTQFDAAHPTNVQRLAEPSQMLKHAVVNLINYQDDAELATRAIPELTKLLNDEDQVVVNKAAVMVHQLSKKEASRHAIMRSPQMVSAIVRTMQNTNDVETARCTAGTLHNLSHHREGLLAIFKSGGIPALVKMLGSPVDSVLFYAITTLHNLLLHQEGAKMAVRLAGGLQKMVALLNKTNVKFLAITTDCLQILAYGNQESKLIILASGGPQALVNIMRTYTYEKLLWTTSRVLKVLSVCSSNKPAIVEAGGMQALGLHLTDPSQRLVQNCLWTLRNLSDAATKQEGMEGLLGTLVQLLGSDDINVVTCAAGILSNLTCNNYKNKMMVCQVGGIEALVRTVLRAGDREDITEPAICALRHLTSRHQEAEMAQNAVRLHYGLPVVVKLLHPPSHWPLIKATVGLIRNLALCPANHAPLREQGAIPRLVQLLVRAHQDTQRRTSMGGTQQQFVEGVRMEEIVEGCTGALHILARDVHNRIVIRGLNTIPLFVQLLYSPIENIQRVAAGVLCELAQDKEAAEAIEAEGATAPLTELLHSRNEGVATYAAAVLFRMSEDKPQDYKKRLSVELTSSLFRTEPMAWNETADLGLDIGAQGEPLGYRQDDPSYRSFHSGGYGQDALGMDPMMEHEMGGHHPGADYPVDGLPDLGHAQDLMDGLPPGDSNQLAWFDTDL
Sequence of UniProt Q9BW60 (Q9BW60 whole entry, looked up): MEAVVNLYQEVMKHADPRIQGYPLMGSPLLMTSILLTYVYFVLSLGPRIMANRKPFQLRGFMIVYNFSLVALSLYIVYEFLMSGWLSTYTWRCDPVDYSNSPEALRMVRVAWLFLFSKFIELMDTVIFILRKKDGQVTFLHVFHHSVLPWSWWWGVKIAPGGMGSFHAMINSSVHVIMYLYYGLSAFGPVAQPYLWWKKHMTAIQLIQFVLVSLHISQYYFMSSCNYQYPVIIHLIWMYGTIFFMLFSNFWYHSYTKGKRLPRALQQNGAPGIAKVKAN
Sequence of UniProt Q9NV70 (Q9NV70 whole entry, looked up): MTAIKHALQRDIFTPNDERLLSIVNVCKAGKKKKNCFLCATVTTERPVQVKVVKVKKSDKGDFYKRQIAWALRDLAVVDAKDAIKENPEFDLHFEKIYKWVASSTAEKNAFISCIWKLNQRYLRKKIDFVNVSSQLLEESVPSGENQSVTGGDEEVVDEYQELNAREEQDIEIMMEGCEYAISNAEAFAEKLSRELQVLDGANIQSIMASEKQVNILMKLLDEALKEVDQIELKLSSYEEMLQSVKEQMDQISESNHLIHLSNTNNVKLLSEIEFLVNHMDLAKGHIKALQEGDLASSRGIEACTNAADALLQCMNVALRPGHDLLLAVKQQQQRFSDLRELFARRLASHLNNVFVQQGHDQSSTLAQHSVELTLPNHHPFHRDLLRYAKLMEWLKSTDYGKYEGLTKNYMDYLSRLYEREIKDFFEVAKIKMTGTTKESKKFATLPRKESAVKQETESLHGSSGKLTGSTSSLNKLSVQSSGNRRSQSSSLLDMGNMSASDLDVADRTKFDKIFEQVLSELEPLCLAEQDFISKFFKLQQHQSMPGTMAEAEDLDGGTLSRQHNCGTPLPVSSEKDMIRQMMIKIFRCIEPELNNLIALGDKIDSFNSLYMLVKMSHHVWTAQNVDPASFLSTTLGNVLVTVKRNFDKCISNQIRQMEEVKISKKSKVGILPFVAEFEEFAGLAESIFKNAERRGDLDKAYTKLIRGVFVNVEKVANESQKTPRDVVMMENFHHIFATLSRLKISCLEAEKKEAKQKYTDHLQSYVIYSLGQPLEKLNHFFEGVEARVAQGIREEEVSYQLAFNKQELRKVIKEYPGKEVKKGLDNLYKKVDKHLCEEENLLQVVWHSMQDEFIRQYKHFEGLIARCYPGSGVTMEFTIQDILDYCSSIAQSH
Sequence of UniProt Q14320 (Q14320 whole entry, looked up): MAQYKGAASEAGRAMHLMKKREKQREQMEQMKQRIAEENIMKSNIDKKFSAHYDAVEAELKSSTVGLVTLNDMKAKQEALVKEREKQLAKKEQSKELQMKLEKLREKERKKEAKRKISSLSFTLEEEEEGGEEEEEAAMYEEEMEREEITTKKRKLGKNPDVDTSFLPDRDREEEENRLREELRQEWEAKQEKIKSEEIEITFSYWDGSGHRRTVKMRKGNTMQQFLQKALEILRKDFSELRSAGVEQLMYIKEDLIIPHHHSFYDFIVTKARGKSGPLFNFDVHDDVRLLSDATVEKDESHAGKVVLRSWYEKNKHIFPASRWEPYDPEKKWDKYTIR
Sequence of UniProt Q16254 (Q16254 whole entry, looked up): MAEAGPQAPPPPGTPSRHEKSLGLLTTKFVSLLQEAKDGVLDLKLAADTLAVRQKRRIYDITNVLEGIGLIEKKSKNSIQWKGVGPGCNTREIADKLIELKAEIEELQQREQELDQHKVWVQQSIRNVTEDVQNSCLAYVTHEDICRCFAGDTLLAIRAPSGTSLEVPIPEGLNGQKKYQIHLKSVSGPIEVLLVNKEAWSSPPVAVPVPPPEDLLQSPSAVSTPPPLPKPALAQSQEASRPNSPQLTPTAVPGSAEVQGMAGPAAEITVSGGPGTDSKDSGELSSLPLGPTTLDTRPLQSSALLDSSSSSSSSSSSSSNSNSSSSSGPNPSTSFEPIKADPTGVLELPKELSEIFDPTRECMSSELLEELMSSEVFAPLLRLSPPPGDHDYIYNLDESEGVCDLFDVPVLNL
Sequence of UniProt Q9H2P9 (Q9H2P9 whole entry, looked up): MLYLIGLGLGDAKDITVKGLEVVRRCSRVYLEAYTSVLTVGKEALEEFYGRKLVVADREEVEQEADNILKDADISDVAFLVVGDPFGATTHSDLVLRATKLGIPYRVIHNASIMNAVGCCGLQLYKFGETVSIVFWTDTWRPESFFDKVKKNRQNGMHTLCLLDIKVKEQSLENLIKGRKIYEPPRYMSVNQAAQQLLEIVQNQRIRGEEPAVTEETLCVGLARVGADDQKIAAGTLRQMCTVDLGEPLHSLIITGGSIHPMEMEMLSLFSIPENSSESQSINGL
Sequence of UniProt O60888 (O60888 whole entry, looked up): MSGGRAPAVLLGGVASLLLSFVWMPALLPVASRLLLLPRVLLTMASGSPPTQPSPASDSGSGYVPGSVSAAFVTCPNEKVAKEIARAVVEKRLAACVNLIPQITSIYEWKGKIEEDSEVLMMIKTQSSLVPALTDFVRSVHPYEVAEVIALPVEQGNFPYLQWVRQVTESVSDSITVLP
Sequence of UniProt Q8NBA8 (Q8NBA8 whole entry, looked up): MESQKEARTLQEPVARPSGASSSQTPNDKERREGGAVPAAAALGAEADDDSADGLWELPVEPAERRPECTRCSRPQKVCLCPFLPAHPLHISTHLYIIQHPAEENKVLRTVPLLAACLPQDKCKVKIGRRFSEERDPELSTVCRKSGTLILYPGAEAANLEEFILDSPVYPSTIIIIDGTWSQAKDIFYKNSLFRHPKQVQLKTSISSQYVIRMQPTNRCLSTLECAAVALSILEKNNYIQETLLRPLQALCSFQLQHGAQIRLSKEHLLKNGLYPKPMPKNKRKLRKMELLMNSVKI
Sequence of UniProt P50570 (P50570 whole entry, looked up): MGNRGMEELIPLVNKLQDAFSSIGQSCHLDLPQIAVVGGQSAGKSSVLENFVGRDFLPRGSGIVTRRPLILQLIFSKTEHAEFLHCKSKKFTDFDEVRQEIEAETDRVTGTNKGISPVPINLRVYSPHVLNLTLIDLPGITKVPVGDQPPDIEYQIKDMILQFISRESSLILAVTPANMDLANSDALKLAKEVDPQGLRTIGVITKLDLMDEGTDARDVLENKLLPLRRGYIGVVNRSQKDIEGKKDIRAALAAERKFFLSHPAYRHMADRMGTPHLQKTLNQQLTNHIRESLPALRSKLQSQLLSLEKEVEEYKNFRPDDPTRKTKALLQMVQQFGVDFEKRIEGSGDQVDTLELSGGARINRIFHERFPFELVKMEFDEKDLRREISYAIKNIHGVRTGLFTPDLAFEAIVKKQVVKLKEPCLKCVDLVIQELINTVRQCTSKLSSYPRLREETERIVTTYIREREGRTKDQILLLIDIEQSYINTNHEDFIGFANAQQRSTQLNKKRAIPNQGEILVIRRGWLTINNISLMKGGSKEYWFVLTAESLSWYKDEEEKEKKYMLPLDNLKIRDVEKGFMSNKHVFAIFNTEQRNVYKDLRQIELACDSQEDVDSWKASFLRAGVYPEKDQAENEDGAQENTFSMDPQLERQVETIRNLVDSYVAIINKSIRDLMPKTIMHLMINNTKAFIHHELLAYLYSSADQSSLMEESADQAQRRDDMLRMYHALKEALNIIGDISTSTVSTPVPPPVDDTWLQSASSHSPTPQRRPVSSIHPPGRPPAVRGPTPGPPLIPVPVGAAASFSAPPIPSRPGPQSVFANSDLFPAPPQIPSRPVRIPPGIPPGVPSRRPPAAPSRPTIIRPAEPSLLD
Sequence of UniProt P98173 (P98173 whole entry, looked up): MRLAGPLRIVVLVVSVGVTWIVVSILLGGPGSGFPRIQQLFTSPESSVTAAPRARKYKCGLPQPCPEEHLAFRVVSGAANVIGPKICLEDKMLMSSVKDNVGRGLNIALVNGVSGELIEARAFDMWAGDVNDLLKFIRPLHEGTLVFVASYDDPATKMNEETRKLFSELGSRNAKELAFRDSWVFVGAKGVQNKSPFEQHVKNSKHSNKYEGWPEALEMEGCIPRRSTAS

| Target | log2 fold change |
| --- | --- |
| DHCR24 (UniProt Q15392) | 0.03 (inactive) |
| DNM2 (UniProt P50570) | 0.019 (inactive) |
| EHBP1L1 (UniProt Q8N3D4) | -0.013 (inactive) |
| FAM118B (UniProt Q9BPY3) | 0.044 (inactive) |
| EBNA1BP2 (UniProt Q99848) | -0.047 (inactive) |
| CUTA isoform 2 (UniProt O60888) | 0.091 (inactive) |
| EXOC1 (UniProt Q9NV70) | 0.051 (inactive) |
| DFFB (UniProt O76075) | 0.037 (inactive) |
| ELOVL1 (UniProt Q9BW60) | 0.069 (inactive) |
| FAM3A (UniProt P98173) | 0.083 (inactive) |
| DTWD2 (UniProt Q8NBA8) | 0.065 (inactive) |
| DDB1 (UniProt Q16531) | -0.019 (inactive) |
| E2F4 (UniProt Q16254) | -0.064 (inactive) |
| DPH5 isoform 5 (UniProt Q9H2P9) | 0.041 (inactive) |
| CTNNB1 (UniProt P35222) | 0.036 (inactive) |
| FAM50A (UniProt Q14320) | -0.019 (inactive) |

What follows are targets tested with C1=CC=C2C(=C1)C3=NNC4=CC=CC(=C43)C2=O in the same assay as above.
Method in brief: as §1

| Target | log2 fold change |
| --- | --- |
| CTU1 (UniProt Q7Z7A3) | 0.042 (inactive) |
| DNAJC1 (UniProt Q96KC8) | -0.022 (inactive) |
| EIF4E isoform 2 (UniProt P06730) | 0.152 (inactive) |
| DIP2A (UniProt Q14689) | 0.043 (inactive) |
| DBN1 isoform 3 (UniProt Q16643) | -0.029 (inactive) |
| EXOC6 (UniProt Q8TAG9) | 0.003 (inactive) |
| EXTL2 (UniProt Q9UBQ6) | 0.062 (inactive) |
| DDOST (UniProt P39656) | 0.012 (inactive) |
| DDX39A (UniProt O00148) | -0.059 (inactive) |
| ERCC6 (UniProt Q03468) | 0.003 (inactive) |
| DYRK1A isoform 2 (UniProt Q13627) | -0.064 (inactive) |
| DBR1 (UniProt Q9UK59) | 0.006 (inactive) |
| EEF1G isoform 2 (UniProt P26641) | 0.012 (inactive) |
| DHFR (UniProt P00374) | 0.049 (inactive) |
| EFL1 (UniProt Q7Z2Z2) | 0.043 (inactive) |
| FAM114A2 (UniProt Q9NRY5) | -0.04 (inactive) |
| DNAAF2 (UniProt Q9NVR5) | -0.025 (inactive) |
| EXOC8 (UniProt Q8IYI6) | 0.001 (inactive) |
| DUS3L (UniProt Q96G46) | -0.001 (inactive) |
| DHPS (UniProt P49366) | -0.004 (inactive) |

| Target | log2 fold change |
| --- | --- |
| EDEM2 (UniProt Q9BV94) | 0.081 (inactive) |
| DHX16 (UniProt O60231) | 0.013 (inactive) |
| ERCC2 (UniProt P18074) | -0.054 (inactive) |
| DHCR24 (UniProt Q15392) | -0.009 (inactive) |
| DNM2 (UniProt P50570) | 0.033 (inactive) |
| EHBP1L1 (UniProt Q8N3D4) | -0.03 (inactive) |
| FAM118B (UniProt Q9BPY3) | -0.021 (inactive) |
| EBNA1BP2 (UniProt Q99848) | -0.134 (inactive) |
| CUTA isoform 2 (UniProt O60888) | -0.054 (inactive) |
| EXOC1 (UniProt Q9NV70) | 0.054 (inactive) |
| DFFB (UniProt O76075) | -0.005 (inactive) |
| ELOVL1 (UniProt Q9BW60) | -0.11 (inactive) |
| FAM3A (UniProt P98173) | -0.05 (inactive) |
| DTWD2 (UniProt Q8NBA8) | 0.033 (inactive) |
| DDB1 (UniProt Q16531) | -0.032 (inactive) |
| E2F4 (UniProt Q16254) | -0.02 (inactive) |
| DPH5 isoform 5 (UniProt Q9H2P9) | 0.005 (inactive) |
| CTNNB1 (UniProt P35222) | -0.01 (inactive) |
| FAM50A (UniProt Q14320) | -0.001 (inactive) |

Each target was assayed with C1CCN(C1)C(=O)NC2=CC=CC(=C2)NC3=NC=C(C(=N3)NCCC4=CN=CN4)Br in the same assay as above.
Method in brief: as §1

| Target | log2 fold change |
| --- | --- |
| CTU1 (UniProt Q7Z7A3) | 0.032 (inactive) |
| DNAJC1 (UniProt Q96KC8) | -0.001 (inactive) |
| EIF4E isoform 2 (UniProt P06730) | 0.181 (inactive) |
| DIP2A (UniProt Q14689) | 0.03 (inactive) |
| DBN1 isoform 3 (UniProt Q16643) | 0.089 (inactive) |
| EXOC6 (UniProt Q8TAG9) | -0.045 (inactive) |
| EXTL2 (UniProt Q9UBQ6) | -0.092 (inactive) |
| DDOST (UniProt P39656) | -0.002 (inactive) |
| DDX39A (UniProt O00148) | -0.007 (inactive) |
| ERCC6 (UniProt Q03468) | -0.065 (inactive) |
| DYRK1A isoform 2 (UniProt Q13627) | -0.093 (inactive) |
| DBR1 (UniProt Q9UK59) | -0.026 (inactive) |
| EEF1G isoform 2 (UniProt P26641) | 0.001 (inactive) |
| DHFR (UniProt P00374) | -0.047 (inactive) |
| EFL1 (UniProt Q7Z2Z2) | 0.027 (inactive) |
| FAM114A2 (UniProt Q9NRY5) | -0.002 (inactive) |
| DNAAF2 (UniProt Q9NVR5) | 0.021 (inactive) |
| EXOC8 (UniProt Q8IYI6) | -0.053 (inactive) |
| DUS3L (UniProt Q96G46) | -0.043 (inactive) |
| DHPS (UniProt P49366) | -0.007 (inactive) |

| Target | log2 fold change |
| --- | --- |
| EDEM2 (UniProt Q9BV94) | -0.018 (inactive) |
| DHX16 (UniProt O60231) | -0.044 (inactive) |
| ERCC2 (UniProt P18074) | -0.005 (inactive) |
| DHCR24 (UniProt Q15392) | -0.066 (inactive) |
| DNM2 (UniProt P50570) | 0.015 (inactive) |
| EHBP1L1 (UniProt Q8N3D4) | -0.1 (inactive) |
| FAM118B (UniProt Q9BPY3) | -0.045 (inactive) |
| EBNA1BP2 (UniProt Q99848) | 0.048 (inactive) |
| CUTA isoform 2 (UniProt O60888) | -0.1 (inactive) |
| EXOC1 (UniProt Q9NV70) | -0.044 (inactive) |
| DFFB (UniProt O76075) | -0.305 (active) |
| ELOVL1 (UniProt Q9BW60) | -0.124 (inactive) |
| FAM3A (UniProt P98173) | -0.044 (inactive) |
| DTWD2 (UniProt Q8NBA8) | 0.066 (inactive) |
| DDB1 (UniProt Q16531) | 0.018 (inactive) |
| E2F4 (UniProt Q16254) | -0.071 (inactive) |
| DPH5 isoform 5 (UniProt Q9H2P9) | 0.004 (inactive) |
| CTNNB1 (UniProt P35222) | -0.002 (inactive) |
| FAM50A (UniProt Q14320) | -0.026 (inactive) |
